Data published in PubChem BioAssay (NCI).
This is part of a sample that, as a whole, favours compounds with a hit. Of some 79,000 tested, about 15% had one in any assay. Activity calls are given as the source filed them. No stated cut-off is given here; in the data, active means growth inhibition above about 70%; inactive means the rest.

Tests used:
[1] = NCI Yeast Anticancer Drug Screen. Data for the rad52 strain (AID 147);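 further: 0% = growth of vehicle-treated control cultures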; conditions: S. cerevisiae rad52 mutant growth inhibition, hits give high values
Summary of the method: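 Screen used a yeast mutant impaired in DNA repair. After compound exposure, growth was measured. Values reflect inhibition compared with vehicle-treated cells.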

[2] = NCI Yeast Anticancer Drug Screen. Data for the rad50EPP+ strain (AID 151);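 further: 0% = growth of vehicle-treated control cultures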; conditions: S. cerevisiae rad50 mutant strain, hits give high values
Summary of the method: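 Exposing the rad50EPP+ strain to each compound, growth was compared with vehicle-only cultures to give inhibition.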

[3] = NCI Yeast Anticancer Drug Screen. Data for the mgt1 strain (AID 153); conditions: S. cerevisiae mgt1 mutant growth inhibition, hits give high values
Summary of the method: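 Genetically defined yeast (mgt1) treated with compound; inhibition of growth expressed against vehicle-treated controls.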

[4] = NCI Yeast Anticancer Drug Screen. Data for the rad50 strain (AID 155);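 further: 0% = growth of vehicle-only cultures of the same strain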; conditions: S. cerevisiae rad50 strain growth inhibition, hits give high values
Summary of the method: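 Yeast carrying a defined DNA repair defect were exposed to test compounds, and growth was compared with vehicle-treated controls to give percent inhibition.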

[5] = NCI Yeast Anticancer Drug Screen. Data for the mec2-1 strain (AID 157); conditions: S. cerevisiae mec2-1 strain, hits give high values
Summary of the method: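 Readout is yeast growth inhibition, normalised to vehicle-treated controls, in the mec2-1 strain exposed to compound.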

[6] = NCI Yeast Anticancer Drug Screen. Data for the rad14 strain (AID 159);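 further: 0% = growth of vehicle-treated control cultures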; conditions: S. cerevisiae rad14 strain growth inhibition, hits give high values
Summary of the method: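 Yeast cells carrying a defined DNA-repair defect were exposed to compounds, and growth inhibition was calculated relative to vehicle-treated control cultures.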

[7] = NCI Yeast Anticancer Drug Screen. Data for the sgs1 mgt1 strain (AID 161);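 further: 0% = growth of cultures given vehicle only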; conditions: S. cerevisiae sgs1 mgt1 strain, hits give high values
Summary of the method: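 Compounds are added to genetically altered yeast, and growth is compared with cultures given vehicle alone to give percent inhibition.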

[8] = NCI Yeast Anticancer Drug Screen. Data for the CLN2oe strain (AID 163);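 further: 0% = growth of vehicle-only control cultures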; conditions: S. cerevisiae CLN2oe strain, hits give high values
Summary of the method: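 Values reflect how much compound exposure reduced yeast growth, referenced to vehicle-exposed cells. Assay organism is a strain with a defined genetic change affecting cell-cycle control.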

[9] = NCI Yeast Anticancer Drug Screen. Data for the cln2 rad14 strain (AID 165);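 further: 0% = growth equal to vehicle treated cultures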; conditions: S. cerevisiae cln2 rad14 strain, hits give high values
Summary of the method: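 Relative to vehicle controls, growth inhibition of compound-treated cln2 rad14 yeast was recorded.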

[10] = NCI Yeast Anticancer Drug Screen. Data for the bub3 strain (AID 167); conditions: S. cerevisiae bub3 mutant strain, hits give high values
Summary of the method: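 Compounds were applied to a genetically altered yeast strain carrying a cell-cycle control defect. Growth inhibition was scored against vehicle-treated controls.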

[11] = NCI Yeast Anticancer Drug Screen. Data for the wt2 strain (AID 169);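 further: 0% = growth of vehicle-treated yeast cultures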; conditions: S. cerevisiae wt2 strain growth inhibition, hits give high values
Summary of the method: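 Values express reduction in yeast growth under compound treatment, referenced to vehicle-treated cells.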

[12] = NCI Yeast Anticancer Drug Screen. Data for the mlh1 strain (AID 171);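 further: 0% = growth of vehicle-treated control cultures of the same strain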; conditions: S. cerevisiae mlh1 strain growth inhibition, hits give high values
Summary of the method: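 Steps: expose the defined-mutant yeast strain to compound; expose a parallel culture to vehicle; measure growth; express compound effect as inhibition relative to the vehicle culture.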

[13] = NCI Yeast Anticancer Drug Screen. Data for the mlh1 rad18 strain (AID 175); conditions: S. cerevisiae mlh1 rad18 strain growth inhibition, hits give high values
Summary of the method: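 Test agents were incubated with a yeast strain of defined genotype (DNA damage repair defect). Inhibition of growth was derived by comparison with vehicle-exposed cultures.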

[14] = NCI Yeast Anticancer Drug Screen. Data for the rad18 strain (AID 177); conditions: S. cerevisiae rad18 mutant growth inhibition, hits give high values
Summary of the method: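 A genetically defined yeast mutant impaired in DNA damage repair was treated with test compounds, then its growth was measured against cultures receiving vehicle alone.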

[15] = NCI Yeast Anticancer Drug Screen. Data for the sgs1 strain (AID 173);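 further: 0% = growth of vehicle-only control cultures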; conditions: S. cerevisiae sgs1 mutant, hits give high values
Summary of the method: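 Treat defined-mutant yeast with compound; measure growth; calculate inhibition relative to vehicle-treated cells.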

[16] = at 5.0 µM (retest, dose inferred, filed as 0.5)
[17] = at 50.0 µM (retest, dose inferred, filed as 5.0)

Measured: growth inhibition

CCCCCCCCCCCCNC(C)=O
inactive: [1]; at 1.2 µM -5% | [1]; at 3.7 µM -7% | [1]; at 11.0 µM -8% | [1]; at 33.0 µM -12% | [1]; at 100.0 µM 54% | [2]; at 1.2 µM -2% | [2]; at 3.7 µM 1% | [2]; at 11.0 µM 7% | [2]; at 33.0 µM 14% | [2]; at 100.0 µM 26% | [3]; at 1.2 µM -2% | [3]; at 3.7 µM -6% | [3]; at 11.0 µM -5% | [3]; at 33.0 µM -14% | [3]; at 100.0 µM 14% | [4]; at 1.2 µM -10% | [4]; at 3.7 µM -8% | [4]; [16] -165% | [4]; at 11.0 µM 2% | [4]; at 33.0 µM 3% | [5]; at 1.2 µM 2% | [5]; at 3.7 µM -3% | [5]; [16] -47% | [5]; at 11.0 µM 8% | [5]; at 33.0 µM 3% | [5]; at 100.0 µM 3% | [6]; at 1.2 µM -3% | [6]; at 3.7 µM 0% | [6]; at 11.0 µM -2% | [6]; at 33.0 µM 1% | [6]; at 100.0 µM 40% | [7]; [16] -63% | [8]; at 1.2 µM -1% | [8]; at 3.7 µM -1% | [8]; at 11.0 µM 0% | [8]; at 33.0 µM -4% | [8]; at 100.0 µM -2% | [9]; [16] -61% | [9]; [17] -2% | [9]; at 50.0 µM 15.3% | [10]; at 1.2 µM -9% | [10]; at 3.7 µM -3% | [10]; [16] -62% | [10]; at 11.0 µM -2% | [10]; at 33.0 µM -1% | [10]; at 100.0 µM 13% | [11]; at 1.2 µM -2% | [11]; at 3.7 µM -1% | [11]; at 11.0 µM -3% | [11]; at 33.0 µM -7% | [11]; at 100.0 µM 24% | [12]; at 1.2 µM 6% | [12]; at 3.7 µM -8% | [12]; at 11.0 µM -4% | [12]; at 33.0 µM -6% | [13]; [16] -116% | [14]; at 1.2 µM -4% | [14]; at 3.7 µM -4% | [14]; at 11.0 µM -2% | [14]; at 33.0 µM -3% | [14]; at 100.0 µM 61%
active: [4]; [17] 93% | [4]; at 50.0 µM 81.3% | [4]; at 100.0 µM 90% | [5]; [17] 78% | [5]; at 50.0 µM 83% | [7]; [17] 88% | [7]; at 50.0 µM 81% | [10]; [17] 91% | [10]; at 50.0 µM 80% | [12]; at 100.0 µM 72% | [13]; [17] 94% | [13]; at 50.0 µM 91.8%

CC(=O)OCC(C)Cc1cc2c(cc1Br)OCO2 (stereo not drawn)
inactive: [1]; at 1.2 µM -6% | [1]; at 3.7 µM -11% | [1]; at 11.0 µM -8% | [1]; at 33.0 µM -3% | [1]; at 100.0 µM 19% | [2]; at 1.2 µM -9% | [2]; at 3.7 µM -6% | [2]; at 11.0 µM 16% | [2]; at 33.0 µM 18% | [2]; at 100.0 µM 33% | [3]; at 1.2 µM -3% | [3]; at 3.7 µM -9% | [3]; at 11.0 µM -8% | [3]; at 33.0 µM -9% | [3]; at 100.0 µM 16% | [4]; at 1.2 µM -16% | [4]; at 3.7 µM -19% | [4]; [16] 2% | [4]; at 11.0 µM -23% | [4]; at 33.0 µM -13% | [4]; [17] 19% | [4]; at 50.0 µM 31.6% | [4]; at 100.0 µM 38% | [5]; at 1.2 µM -3% | [5]; at 3.7 µM -4% | [5]; [16] 0% | [5]; at 11.0 µM -6% | [5]; at 33.0 µM -11% | [5]; [17] 37% | [5]; at 50.0 µM 3.8% | [5]; at 100.0 µM -10% | [6]; at 1.2 µM 4% | [6]; at 3.7 µM -3% | [6]; at 11.0 µM 9% | [6]; at 33.0 µM 12% | [6]; at 100.0 µM 56% | [7]; [16] 1% | [8]; at 1.2 µM -7% | [8]; at 3.7 µM -9% | [8]; at 11.0 µM -16% | [8]; at 33.0 µM -16% | [8]; at 100.0 µM -15% | [10]; at 1.2 µM -2% | [10]; at 3.7 µM 3% | [10]; [16] 7% | [10]; at 11.0 µM 2% | [10]; at 33.0 µM 2% | [10]; [17] 43% | [10]; at 50.0 µM 19.8% | [10]; at 100.0 µM 21% | [11]; at 1.2 µM -1% | [11]; at 3.7 µM 0% | [11]; at 11.0 µM 7% | [11]; at 33.0 µM 20% | [12]; at 1.2 µM -21% | [12]; at 3.7 µM -8% | [12]; at 11.0 µM -10% | [12]; at 33.0 µM -11% | [12]; at 100.0 µM 62% | [15]; at 1.2 µM -66% | [15]; at 3.7 µM -14% | [15]; at 11.0 µM 3% | [15]; at 33.0 µM 15% | [13]; [16] 1% | [14]; at 1.2 µM -9% | [14]; at 3.7 µM -8% | [14]; at 11.0 µM -10% | [14]; at 33.0 µM -10% | [14]; at 100.0 µM 13%
active: [7]; [17] 72% | [7]; at 50.0 µM 91.3% | [11]; at 100.0 µM 89% | [15]; at 100.0 µM 78% | [13]; [17] 70% | [13]; at 50.0 µM 78.8%
